A selection: hits, their analogues and other compounds. The true share with any hit is near 6.1%.
D1 PAM – human D1 dopamine receptor positive modulation | P21728 | HEK293 TREx D1 cells, calcium flux, dopamine EC20 potentiation | potentiation, % at 10 µM | 0.036% of 360,000 active; in the data active = potentiation above about 30%; also: 0% is about no effect
D3 antag – antagonists of human D3 dopamine receptor | D3R cells, DiscoveRx beta-arrestin luminescence, antagonist mode; stronger effect = lower value | P35462 | 2.5% of 360,000 active | max response, negative = inhibition, % | AID 652054; in the data active = max response below about -50%; inconclusive = no clear call, values can overlap the other calls; also: % is scaled to controls: 0 for no effect and ±100 for the full control effect
Target sequence (P35462 whole entry, looked up): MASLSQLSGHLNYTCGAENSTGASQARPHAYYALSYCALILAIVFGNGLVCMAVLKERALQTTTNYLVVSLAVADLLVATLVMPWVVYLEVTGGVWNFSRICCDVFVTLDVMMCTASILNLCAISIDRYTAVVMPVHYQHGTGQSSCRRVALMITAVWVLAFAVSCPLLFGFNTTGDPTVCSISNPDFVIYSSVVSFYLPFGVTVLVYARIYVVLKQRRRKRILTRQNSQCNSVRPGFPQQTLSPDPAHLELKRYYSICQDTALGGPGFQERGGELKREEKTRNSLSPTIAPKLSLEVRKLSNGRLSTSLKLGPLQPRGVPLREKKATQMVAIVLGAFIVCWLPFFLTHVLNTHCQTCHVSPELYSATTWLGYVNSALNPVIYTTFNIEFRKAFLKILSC
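Cells plated overnight at 1500 cells/well, then exposed to library compounds with dopamine controls for 90 minutes at 37 degrees C. DiscoveRx reagent added for 30–60 minutes at room temperature; luminescence read, quantitative HTS format.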
DRD3 agonist – D3 dopamine receptor (human) agonism | P35462 | D3R DiscoveRx beta-arrestin cells, luminescence, 90 min | max activation, % | 0.58% of 410,000 active; in the data active = max activation above about 30%; also: 0% is about no effect
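Agonist-mode cell screen: cells plated at 1500/well and incubated overnight at 37 °C, then exposed to library compounds for 90 min at 37 °C. Detection reagent was added for 30–60 min at room temperature, and luminescence was read.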
D1 ag – agonists of human D1 dopamine receptor. activation, % at 2 µM. 1% of 360,000 active. HEK293 T-REx D1 cells, calcium flux, agonist mode; in the data active = activation above about 30%; also: 0% is about no effect
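Inducible HEK293 T-REx D1 cells, force-coupled to calcium signalling, were plated at 4000 cells/well with tetracycline and held overnight at 30 C. After no-wash calcium dye loading, compound-evoked calcium rise over 180 s flagged agonists.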
D1 antag – blocks dopamine activation of the human D1 receptor; P21728; HEK293 TREx D1 cells, calcium flux, dopamine EC80; stronger effect = lower value; activity change, negative = inhibition, % at 10 µM; 3.2% of 360,000 active; AID 504652; in the data active = activity change below about -30%; also: % is scaled to controls: 0 for no effect and ±100 for the full control effect
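Tetracycline-induced HEK293 T-REx cells with force-coupled D1 receptor were loaded with a no-wash calcium dye. Compound was added after a 10 s baseline and read kinetically for 180 s; EC80 dopamine was then added and calcium flux followed another 180 s.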
* hit, by the source's call; ? = inconclusive; . = no result shown; ! = not active in a repeat.

SMILES	D1 PAM	D3 antag	DRD3 agonist	D1 ag	D1 antag
Cn1cc(-c2cc3n(n2)CCC(=O)N3CCCC(=O)NCc2ccccc2Cl)c2ccccc21	2	.	-14	1	-48*
CCn1c(=O)n(CC)c2cc(N3CCCC3)c(NC(=O)c3ccc(C)cc3)cc21	-1	1	7	-1	-16
CC(=O)Nc1ccc(OCC(O)CN2CCN(S(=O)(=O)c3ccc(NC(C)=O)cc3)CC2)cc1 (centres undefined)	5	0	-17	3	-34*
Oc1c(CN2CCc3ccccc3C2)cc(Cl)c2cccnc12	.	-139*	-25	1	10
CC1CCCN(CCCNC(=O)c2ccc3c(c2)N(Cc2ccc(Cl)cc2)C(=O)c2ccccc2S3(=O)=O)C1 (centres undefined)	-1	.	-47	60*	-35*
OC[C@H]1OC([S-])[C@H](O)[C@@H](O)[C@@H]1O.[Au+] (some centres undefined)	.	.	4	.	.
O=C(C[C@H]1C/C=C\CC[C@@H](Cc2ccc(F)cc2)C(=O)OC[C@H]2CCCN2C1=O)N[C@H](CO)Cc1ccccc1	.	-8	32*	.	.
CN=c1scc(-c2cccs2)n1/N=C/c1ccc(O)c(O)c1O	-11	3	170*	1	-89*
O=c1c2ccccc2sn1-c1ccccc1	-6	-98*	-3	2	13
CCCCCn1c(=O)[nH]c2cc(C(=O)N3CCN(c4cccc(C(F)(F)F)c4)CC3)ccc2c1=O	0	.	2	1	-6
O=C(Cn1ncc2c3ccccc3n(Cc3ccc(Cl)cc3)c2c1=O)NCc1cccs1	-3	.	3	7	-5
CCCCNCCCOc1cccc(Cl)c1Cl	-5	-81*	-21	18	-3
Cc1onc(-c2c(F)cccc2Cl)c1C(=O)c1ccccc1	-2	-4	3	1	-2
Cc1ncoc1C(=O)N1CCCC(C(=O)c2cccc3ccccc23)C1 (centres undefined)	-1	-1	-3	-1	-1
CCOC(=O)Cc1ccc(Nc2nc3cc(-c4ccccc4C)sc3c(=O)n2C)cc1	.	-9	-13	.	.
Cc1ccccc1C(=O)NCC(=O)OC(C(=O)Nc1cc(C(F)(F)F)ccc1Cl)c1ccccc1 (centres undefined)	-4	.	.	13	-8
O=C(NCCCN1CCc2ccccc2C1)C1CCN(S(=O)(=O)N2CCCC2)CC1	-10	-80*	-28	0	2
CCOc1ccccc1N1CCN(Cc2cccc(OC)c2OC)CC1	-7	-89*	-2	9	3
CCC(C)NC(=O)c1cc(C)no1 (centres undefined)	2	-64*	-9	3	-2
CCN(CC)C(=O)Cn1cc(C(=O)C(=O)NCCc2ccc(S(N)(=O)=O)cc2)c2ccccc21	-13	-4	1	2	-74*
Nc1ncnc2c1ncn2[C@@H]1O[C@H](CNC(=O)[C@H]2CCC(=O)N2)[C@@H](O)[C@H]1O	.	0	-7	.	.
Fc1ccc(CSc2ncnc3c2oc2ccccc23)cc1	-2	0	8	4	2
Cc1ccc(OCCCn2ccnc2)c([N+](=O)[O-])c1	1	-9	0	1	-6
COC(=O)c1[nH]c2cc(OC)ccc2c1NC(=O)CCN1CCN(c2cccc(C)c2C)CC1	-6	-80*	-3	0	1
O=C(C[n+]1cc(-c2ccc(F)cc2)n2c1CCC2)Nc1nc(-c2ccc(F)cc2)cs1	-3	0	-1	0	-31*
SMILES	D1 PAM	D3 antag	DRD3 agonist	D1 ag	D1 antag
COc1ccc(C)cc1NC(=O)C1CCN(S(=O)(=O)Cc2ccccc2)CC1	3	.	2	0	-47*
O=C(CSc1nc2ncccc2[nH]1)Nc1c(F)cc(F)cc1Br	0	-58*	-3	1	3
CC1SC(c2ccc(F)cc2)NC1=O (centres undefined)	5	3	2	1	-2
O=C(Cn1ncc(Cl)c(Cl)c1=O)N1CCN(Cc2ccccc2)CC1	-5	-63*	-7	2	-5
Cc1ccsc1/C=N/NC(=O)c1ccc2ccccc2c1	-11	?	-21	0	-49*
COc1ccc(OCC(O)CNC(=O)Nc2ccc(F)cc2)cc1 (centres undefined)	-13	10	8	1	-38*
CCc1cnc2c(c1SCC(=O)Nc1ccc(C)cc1C)c(=O)n(C)c(=O)n2C	-1	.	6	0	.
Cc1c(-c2cccc(NC(=O)Cc3ccccc3)c2)nc2ncccn12	-1	.	-13	1	-5
O=C(NC(=S)Nc1ccccn1)c1ccccc1	0	7	0	0	11
CC(=O)c1ccc(N(CC(=O)NC2CCCC2)C(=O)CCC(=O)Nc2cc(C)on2)cc1	-7	-26	-8	1	-36*
O=C(CSc1ncnc2c1cnn2-c1ccccc1)NCC1CCCO1 (centres undefined)	-5	9	-2	6	-14
Cn1ccc2c(-c3ccc(CO)cc3)cc3c(c21)C1CCC3C1 (centres undefined)	.	-65*	-14	.	.
CSc1ncccc1C(=O)N1CCCC(N2CCN(c3ccccc3F)CC2)C1 (centres undefined)	-14	-14	0	8	-8
COc1ccc(NC(=O)CSc2nc3ccccc3nc2N2CCCC2)cc1Cl	-6	0	2	4	13
O=C(/C=C/c1ccc2c(c1)OCO2)N1CCN(c2n[nH]c(=O)[nH]c2=O)CC1	3	0	6	2	1
CCc1ccc(CN2CCC(n3nccc3NC(=O)c3ccccc3C)CC2)cc1	-4	21	8	15	-6
CC(C)CN(CC(C)C)CC(O)Cn1cc(/C=C/C(=O)c2ccccc2)c2ccccc21 (centres undefined)	1	.	-6	3	10
COc1ccccc1OCCn1cc(/C=N/NC(=O)c2ccncc2)c2ccccc21	-15	9	3	2	7
CSc1cccc(NC(=O)CCc2ccccc2)c1	1	12	-15	2	-9
COc1ccccc1/C=C/CN1CCCC(CO)(CCc2ccccc2)C1 (centres undefined)	0	-96*	-23	1	-18
CCc1nn(C(CC)C(=O)NCCCN2CC(C)CC(C)C2)c(=O)c2cc3oc(C)cc3n12 (centres undefined)	-4	-57*	-22	2	-1

Screening data: PubChem, National Center for Advancing Translational Sciences (NCATS)
